Compound activity as filed in PubChem BioAssay.
CHRM1 agonist – human M1 muscarinic receptor agonists, primary screen, Fluo-8 calcium fluorescence, CHO-K1 cells, HTS | Muscarinic acetylcholine receptor M1 (Homo sapiens), P11229 | CHO-K1 hM1, agonist mode; 0% DMSO, 100% acetylcholine EC100 | activation, % at 3 µM | 360,000 compounds, 0.33% hits | AID 588814, 2011;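 active means activation above the run's mean compound activation plus 3 SD, cut at about 16% in these data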;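 further: peak over basal fluorescence ratio within a 140 s kinetic read after compound addition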
Target sequence (P11229 whole entry, looked up): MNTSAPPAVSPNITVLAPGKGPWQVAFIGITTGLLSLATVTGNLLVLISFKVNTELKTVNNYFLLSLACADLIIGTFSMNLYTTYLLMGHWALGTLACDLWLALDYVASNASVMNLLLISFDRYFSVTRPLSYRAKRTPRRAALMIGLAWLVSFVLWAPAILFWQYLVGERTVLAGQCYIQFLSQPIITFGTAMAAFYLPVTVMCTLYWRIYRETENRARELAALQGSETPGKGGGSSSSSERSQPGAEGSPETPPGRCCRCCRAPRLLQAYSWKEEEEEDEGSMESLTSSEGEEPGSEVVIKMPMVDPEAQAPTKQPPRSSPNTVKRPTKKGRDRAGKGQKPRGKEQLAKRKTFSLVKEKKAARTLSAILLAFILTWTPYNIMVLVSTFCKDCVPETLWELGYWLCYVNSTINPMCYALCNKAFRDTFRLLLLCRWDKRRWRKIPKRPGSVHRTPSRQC
M1 antag – human M1 muscarinic receptor antagonists, primary screen, CHO-K1 cells, Fluo-8 calcium fluorescence, 1536-well | 360,000 compounds, 1.3% hits | CHO-K1 hM1, ACh EC80 antagonist | inhibition, % at 3 µM | AID 588852, 2011;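 active means percent inhibition above its own plate's cutoff, namely the mean of that plate's compound wells plus 3 SD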;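 further: peak over basal fluorescence ratio during 140 s after agonist addition; 0% = ACh EC80 plus DMSO and 100% = DMSO alone without agonist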
M1 PAM parental – nonselective calcium activators in parental CHO-K1 cells, primary screen, counter-screen for M1 PAM project, cell-based, Fluo-8 calcium fluorescence, full deck, 1536-well; ATP EC20; 0% at ATP EC20, 100% at ATP max; activation, % at 3 µM; 360,000 compounds, 0.02% hits; AID 602247, 2012;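 active means activation above the run cutoff, the mean activation of all test compounds plus 3 SD, cut at about 40% in these data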;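 further: peak over basal fluorescence ratio in a 140 s read after ATP addition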
CHO-K1 Ca ag – counter-screen for M1 agonists: effect in parental CHO-K1 cells; Fluo-8 calcium fluorescence; scaled to maximal ATP response, vehicle zero; activation, % at 3 µM; 360,000 compounds, 0.48% hits; AID 602248, 2012; in the data active means activation above about 15%;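 further: untransfected CHO-K1 host cells lacking M1 receptor as counterscreen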
CHO-K1 Ca antag – M1 antagonist counterscreen hit in parental CHO-K1 cells. ATP-induced calcium, Fluo-8 fluorescence. inhibition, % at 3 µM. 360,000 compounds, 0.6% hits;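 active means inhibition above a per-plate cutoff, the plate's mean sample inhibition plus 3 SD, cut at about 24% in these data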;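 further: 0% = DMSO plus EC80 ATP and 100% = DMSO alone without ATP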
M1 PAM – human M1 muscarinic receptor positive allosteric modulators, primary screen, CHO-K1 cells, Fluo-8 calcium fluorescence, 1536-well; CHO-K1 hM1, ACh EC20; 0% = ACh EC20, 100% = maximal ACh; activation, % at 3 µM; 360,000 compounds, 0.088% hits; AID 588819, 2011; in the data active means activation above about 19%, passing the limit was not always enough
An asterisk follows results filed as active. The list is not random: actives were taken first. Their share in the collection is about 2.3%.

SMILES | CHRM1 agonist | M1 antag | M1 PAM parental | CHO-K1 Ca ag | CHO-K1 Ca antag | M1 PAM
Cc1ccc(-n2ncc3c(N4CCN(c5ccccc5)CC4)ncnc32)c(C)c1 | 3.0 | 24.1* | -3.8 | 4.8 | 15.5 | -16.9
O=C1c2cccc3cccc(c23)C(=O)N1CCCc1n[nH]c(=S)n1-c1ccccc1 | 0.5 | 31.1* | -10.4 | 0.4 | 17.2 | -8.5
O=C(Nc1ccccc1)Nc1nc(-c2ccccc2)cs1 | 10.1 | 23.2 | -7.3 | 9.4 | 23.2 | -11.3
COc1ccc(OC)c(NC(=O)C(=O)NNC(=O)C23CC4CC(CC(C4)C2)C3)c1 | 8.7 | -12.3 | 14.8 | 24.5* | -9.1 | 7.1
COc1cccc(-c2c(C(=O)N/N=C/c3cccs3)nnn2-c2nonc2N)c1 | 44.1* | -9.3 | 19.0 | 31.7* | -19.3 | 8.3
Cc1cc(OCC(=O)OCC(=O)N(C)C2CCS(=O)(=O)C2)ccc1Cl (stereo not given) | -1.2 | 8.6 | -20.4 | 1.3 | 13.4 | -2.0
O=C(NCCCN1CCC(Cc2ccccc2)CC1)c1ccc(CS(=O)c2ccccc2Cl)o1 (stereo not given) | -7.0 | 49.7* | -11.1 | 2.3 | 7.5 | -24.2
Cc1nn(Cc2ccccc2)c(C)c1NC(=O)Cn1nc([N+](=O)[O-])c(Cl)c1C | -1.6 | -3.9 | 10.3 | 1.4 | -24.5 | -0.1
CS(=O)(=O)c1ccc(NS(=O)(=O)c2ccc(Cl)c(C(=O)NCc3ccco3)c2)cc1 | -1.1 | -21.3 | -17.0 | 0.4 | -18.6 | 17.3
CSc1nc(Oc2ccc(F)cc2F)cc(C(F)(F)F)n1 | 1.8 | -12.3 | 0.1 | -0.2 | 25.5* | 17.2
CCC1Cc2[nH]c(=S)[nH]c(=O)c2C(c2ccc(F)cc2)O1 (stereo not given) | -2.4 | -19.5 | 9.9 | -0.1 | -8.7 | 2.5
Cc1ccc(S(=O)(=O)NNc2nc3ccccc3nc2C(F)(F)F)cc1 | 49.9* | -5.5 | 17.7 | 0.8 | -8.9 | -0.1
CCOC(=O)CN1C(=N)N(c2nc(NC(C)C)nc(OC)n2)CC1=O | -0.9 | -10.9 | -0.8 | -0.4 | -10.5 | 12.7
Cc1ccc(-n2nc3c(=O)n(CCCC(=O)NCCc4ccccc4C)nc(C)c3c2C)cc1 | -5.9 | -0.1 | 2.4 | -1.1 | -10.0 | -6.5
Cc1onc(-c2ccccc2)c1C(=O)Nc1nncs1 | 0.8 | -11.9 | 7.5 | 1.3 | -14.2 | 13.3
Cc1ccc(C(=O)OCC(=O)N2CCCC2)cc1 | 0.2 | 20.5* | -12.8 | 0.2 | -6.6 | -7.0
N#Cc1ccccc1Sc1ccccc1C(=O)NCC(c1ccco1)N1CCCC1 (stereo not given) | -7.4 | 36.8* | 2.3 | -0.2 | 17.4 | -23.3
O=S(=O)(c1cccs1)N1CCN(CC(O)COc2cc(Cl)ccc2Cl)CC1 (stereo not given) | 6.9 | 23.2* | 3.2 | 9.4 | 23.4 | -12.8
O=C(N1CCN(CCO)CC1)N1c2ccccc2C=Cc2ccccc21 | -6.0 | 30.7* | 27.8 | 0.1 | -14.5 | -14.9
COc1ccccc1N1CCN(C(=O)CCNC(=O)c2ccco2)CC1 | -0.8 | -7.0 | -11.6 | 0.1 | -5.8 | 10.5
